# Rac1 wt GTP bind: alters GTP binding to wildtype human Rac1. GTP binding activity (% of control), % at 10 µM. 0.27% of 190,000 active. GST-Rac1 beads, fluorescent GTP binding, flow cytometry; actives lie on both sides; 0 = cold GTP competed, 100 = untreated;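 active = GTP binding activity at least 20 points away from the 100% control level, either lower or higher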
# Cdc42 wt: changes GTP binding to wildtype human Cdc42. P60953. GST-Cdc42 beads, Bodipy-GTP binding, flow cytometry; actives lie on both sides. percent activity (GTP binding), % at 10 µM. 0.2% of 190,000 active. AID 761;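 active = percent activity GTP binding at least 20 points away from the 100% baseline, either down as inhibitor or up as activator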;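 note: median bead fluorescence of bound Bodipy-FL-GTP at 100 nM; 0% = excess unlabeled GTP control and 100% = no compound control; below 100% means less GTP binding so inhibitor and above means activator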
# Target sequence (P60953 whole entry, looked up): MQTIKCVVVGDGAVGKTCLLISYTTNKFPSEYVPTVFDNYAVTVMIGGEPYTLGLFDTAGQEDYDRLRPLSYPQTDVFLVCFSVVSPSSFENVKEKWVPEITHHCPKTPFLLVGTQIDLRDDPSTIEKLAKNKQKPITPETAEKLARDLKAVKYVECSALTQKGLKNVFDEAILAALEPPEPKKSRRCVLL
# Rac1 mut GTP: human Rac1 activated mutant GTP binding change | P63000 | GST-Rac1 activated beads, fluorescent GTP binding, flow cytometry; actives lie on both sides; 100% means binding = to untreated wells | percent activity (GTP binding), % at 10 µM | 0.11% of 190,000 active | AID 764;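 active = GTP binding at least 20 percentage points away from the 100% baseline, in either direction, so actives lie on both sides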
# HRas wt GTP bind: human HRas wildtype GTP binding, change in either direction; P01112; GST-Ras wt beads, Bodipy-FL-GTP binding, flow cytometry; actives lie on both sides; GTP binding activity, % at 10 µM; 0.14% of 190,000 active;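 active = GTP binding activity at least 20% away from the 100% baseline, either lowered as inhibitor or raised as activator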;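 note: 0% = unlabeled GTP competition control and 100% = no-compound control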
# Target sequence (P01112 whole entry, looked up): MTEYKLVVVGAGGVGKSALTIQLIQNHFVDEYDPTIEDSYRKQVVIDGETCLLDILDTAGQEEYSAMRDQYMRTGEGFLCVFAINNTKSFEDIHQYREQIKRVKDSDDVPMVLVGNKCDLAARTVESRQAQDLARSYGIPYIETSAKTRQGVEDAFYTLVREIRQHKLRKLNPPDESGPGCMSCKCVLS
# Rab2 wt GTP: changes GTP binding to wildtype dog Rab2A, up or down; GTP binding activity, % at 10 µM; AID 760; 0.19% of 190,000 active; GST-Rab2 wt beads, Bodipy-GTP binding, flow cytometry;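 active = GTP binding activity at least 20 points away from 100%, either lowered or raised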;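 note: 0% = beads with excess unlabeled GTP and 100% = no-compound control corrected for plate trend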
# Rab7 wt modul: dog Rab7 wildtype GTP binding, inhibitors and activators | GST-Rab7 beads, fluorescent GTP binding, flow cytometry; actives lie on both sides; untreated = 100%, excess cold GTP = 0% | GTP binding activity (percent of control), % at 10 µM | 0.055% of 190,000 active;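 active = fluorescent GTP binding to Rab7 beads changed by at least 20 points from the 100% baseline, either direction, mostly lower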;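 note: median green fluorescence of bound Bodipy-FL-GTP per Rab7 bead population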
# An asterisk follows results filed as active; [ ] = another dose, or the depositor's remark. Sampled rows, rich in hits. Any-hit rate of the full collection: about 0.37%.
SMILES,Rac1 wt GTP bind,Cdc42 wt,Rac1 mut GTP,HRas wt GTP bind,Rab2 wt GTP,Rab7 wt modul
CC(C)(C)CC(=O)NC(=S)NCc1ccco1,125*[activator],103,100,103,103,108
O=C(CCc1ccccc1)c1nnc(-c2ccccc2)o1,97,93,95,95,97,103
Cc1ccc(-c2csc3nc(C)n(N)c(=O)c23)cc1,94,96,96,96,95,95
COc1ccc(C(=O)/C=C/Nc2ccc(S(=O)(=O)Nc3nc(C)cc(C)n3)cc2)cc1OC,79*,89,87,91,88,92
S=C(Nc1ccc(Oc2ccc(NC(=S)NC3CCCCC3)cc2)cc1)NC1CCCCC1,106,104,99,101,101,98
Cc1cc(C)n2nc(SCCOc3ccccc3)nc2n1,78*,82,88,84,83,93
CCOC(=O)c1nn(-c2ccccc2)c(=O)cc1SC(C)C,97,99,96,95,63*,96
CC1(C)CC(=O)C/C(=N\NC(=O)C2CC23CCC3)C1 (stereo not given),98,99,97,97,98,95
[O-]/C(=C(\C(=S)NCc1ccccc1)[n+]1ccccc1)c1ccc(Cl)s1,96,95,94,95,95,99
COc1ccc(-c2c3c(nc4sc5c(=O)[nH]c(C)nc5c24)CCC3)cc1,76*,81,89,81,76*,87
CC(=O)c1cc2c(cc1NC(=O)c1cccc(S(=O)(=O)N3CCN(C)CC3)c1)OCO2,78*,83,89,84,82,98
COc1ccc(-c2nnc3sc(-c4ccco4)nn23)cc1OC,98,101,96,101,99,101
O=C(Nc1sc2c(c1C(=O)O)CCCCC2)c1ccccc1,80,78*,77*,82,81,89
O=C(C[n+]1cc(Br)cc(Br)c1)c1cccc([N+](=O)[O-])c1,87,95,90,92,96,101
Cn1c(=O)c2c(nc(N/N=C/c3ccco3)n2C)n(C)c1=O,74*,83,85,85,83,90
COC(=O)c1c(N2C(=O)[C@H]3[C@@H](C2=O)[C@]2(C(=O)Nc4c2ccc(C)c4C)N2CCC[C@@H]32)sc(C)c1C,124*[activator],110,114,123*[activator],129*[activator],131*[activator]
N#CC(C#N)=C1C=CC=CN1/C(=C\c1ccccc1Cl)C(=O)c1ccccc1,92,78*,82,86,88,97
Cc1ccc(C(=O)c2ccccc2C(=O)O)cc1C,150*[activator],135*[activator],132*[activator],123*[activator],124*[activator],119
Cc1nc2nc(SCC(=O)NCc3ccco3)nn2c(C)c1Cc1c(F)cccc1Cl,95,95,96,97,97,96
COc1ccccc1C(=O)Nc1nc(-c2ccc3c(c2)OCCO3)cs1,78*,78*,78*,87,81,94
CCOc1ccc(-n2c(C)nc3cc(C(=O)NCc4ccc5c(c4)OCO5)ccc32)cc1,77*,77*,79*,80,71*,86
CC1(C)CC2CC(C)(CN2C(=O)c2cccs2)C1 (stereo not given),157*[activator],133*[activator],113,100,104,100
COc1ccc(N(CC(=O)Nc2cccc(C)c2C)S(=O)(=O)c2c(C)n[nH]c2C)cc1,81,83,88,84,79*,87
Cc1cc(C)c2c(NC(=S)NC(=O)c3ccccc3)n[nH]c2n1,99,94,95,97,97,96
Cc1[nH]c2ccccc2c1CN1CCC(Cc2ccccc2)CC1,103,98,93,98,98,97
SMILES,Rac1 wt GTP bind,Cdc42 wt,Rac1 mut GTP,HRas wt GTP bind,Rab2 wt GTP,Rab7 wt modul
Nc1c(CO)nnn1-c1ccccc1,107,104,104,99,99,99
CCC(/C=C1\Sc2ccc(OC)cc2N1CCO)=C\c1sc2ccc(OC)cc2[n+]1CCO,87,82,89,78*,80,90
COc1ccc(C(=O)OCC(=O)Nc2nc3c(F)c(F)c(F)cc3s2)cc1OC,98,97,93,97,98,102
COc1ccc(NC(=O)COC(=O)c2ccc(OCc3c(C)noc3C)cc2)cc1OC,103,102,98,101,100,101
COc1cccc2sc(Nc3nc(-c4ccccn4)cs3)nc12,79*,88,90,85,83,88
CCOc1cc(/C=N/NC(=O)C(C)Sc2ccccc2)ccc1O (stereo not given),78*,86,90,89,88,92
Cc1cc2c(C)c(C)c(=O)[nH]c2cc1N,104,105,97,99,97,97
Nc1nonc1C(=O)NCCN=Cc1cc(Cc2ccccc2)cc(Br)c1O,128*[activator],125*[activator],119,117,122*[activator],114
CC(=O)Nc1ccc(Nc2nc(C)c([N+](=O)[O-])c(Nc3ccccc3)n2)cc1,105,99,101,99,99,99
Cc1cc(C)cc(C(=O)N(NC(=O)Nc2ccc(Cl)cc2)C(C)(C)C)c1,99,101,99,95,97,74*
O=C(CSc1nnc(-c2cccs2)o1)c1cccs1,96,97,95,98,96,97
CC(SC(=S)N(C)Cc1cccs1)C(=O)O (stereo not given),196*[activator],168*[activator],144*[activator],140*[activator],140*[activator],136*[activator]
Cc1ccccc1NC(=O)C1CCCN1S(=O)(=O)c1cccc2cccnc12 (stereo not given),128*[activator],117,111,113,113,109
N#Cc1c(Nc2ccccc2)c(/C=N/NCCO)c[nH]c1=O,96,95,94,99,99,96
Clc1ccccc1/C=C/C=N/Nc1nc(N2CCOCC2)nc(N2CCOCC2)n1,98,98,96,96,97,97
Cc1nc(NCc2ccccn2)c2ccccc2n1,100,97,98,99,97,93
COc1ccc2ccccc2c1/C=N/NC(=S)Nc1cc(S(=O)(=O)N2CCOCC2)ccc1N1CCOCC1,106,108,101,103,100,97
S=C(NCc1ccco1)Nc1ccc(Oc2ccccc2)cc1,100,96,97,98,99,104
Cc1cc(-c2n[nH]c(=S)n2/N=C/c2ccc(Cl)c([N+](=O)[O-])c2)n[nH]1,96,97,94,94,92,99
O=c1[nH]c(N/N=C/c2ccc(O)cc2)nc2ccccc12,77*,83,89,76*,77*,91
